From PubChem BioAssay
Sampled rows, rich in hits. Any-hit rate of the full collection: about 3.2%.
GALK inhibitor – qHTS Assay for Inhibitors of Human Galactokinase (GALK) | AID 1868, 2009 | 270,000 tested, 0.007% active | Purified GALK, Kinase-Glo residual ATP luminescence | Potency, µM (titrated, usually from 57.5 µM), for the others: at the highest dose activity change, negative = inhibition, hits mostly inhibitors; further: potency means the concentration at half of the fitted maximal effect
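The enzyme phosphorylates galactose (100 uM) using ATP (35 uM); inhibition is detected as higher residual ATP, quantified by bioluminescence after 1 h reaction at room temperature, pH 8.0.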
USP2a block – qHTS Assay for Inhibitors of Ubiquitin-specific Protease USP2a Using CHOP2 as the Reporter | AID 463254, 2010 | Potency, µM (titrated, usually from 38.3 µM), for the others: top-dose activity change, negative = inhibition, most hits filed as inhibitors | Ubiquitin carboxyl-terminal hydrolase 2 (Homo sapiens), O75604 | USP2 core, Ub-CHOP2 coupled fluorogenic reporter, 485/531 | 330,000 tested, 0.01% active;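 further: potency means the concentration at half of the fitted maximal effect; plate controls were DMSO wells for no effect and full inhibition by NEM control for full effect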
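Deubiquitinase activity read as fluorescence (485/531 nm) after Ub-CHOP2 cleavage activates the enterokinase reporter on its substrate; USP2 core 10nM, Ub-CHOP2 and substrate 25nM each, 30min compound preincubation then 60min RT; data normalized to NEM, curves fitted.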
USP1 inh – Inhibitors of USP1/UAF1: Primary Screen; Ubiquitin carboxyl-terminal hydrolase 1 (Homo sapiens), O94782; 390,000 tested, 0.23% active; Potency, µM (top dose mostly 57.1 µM), for inactives: at the top dose activity change, negative = inhibition, most hits filed as inhibitors; recombinant USP1/UAF1, Ub-Rhodamine cleavage fluorescence; AID 743255, 2014; further: potency means the concentration at half of the fitted maximal effect; nearly all actives have a fitted effect of over 60% in size
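High-throughput fluorogenic screen: 1nM USP1/UAF1 complex, Ub-Rho substrate 150nM final, 50mM HEPES pH 7.8 with 0.5mM EDTA, 0.1 mg/ml BSA, 1mM TCEP and 0.01% Tween-20.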
PLK1 PBD block – qHTS for Inhibitors of PLK1-PDB (polo-like kinase 1 - polo-box domain): Primary Screen. Serine/threonine-protein kinase PLK1 (Homo sapiens), P53350. Plk1 PBD binding of FITC phosphopeptide, fluorescence polarization. Potency, µM, inactives show max response, negative = inhibition, actives largely listed as inhibitors. 360,000 tested, 2.8% active. AID 720504, 2013; further: potency means the concentration at half of the fitted maximal effect; series mostly up to about 57 µM; nearly all actives have a fitted effect of over 65% in size
FBPA coupling cs – qHTS Assay for Inhibitors of Fructose-1,6-bisphosphate Aldolase from Giardia Lamblia: Coupling assay counterscreen. 290,000 tested, 0.67% active. activity change, negative = inhibition, % at 58.2 µM, hits read low. coupling enzyme system counterscreen, AmpLite Red fluorescence. AID 2472, 2010; in the data active means activity change below about -30%
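First, compound is pin-transferred into glyceraldehyde-3-phosphate coupling-enzyme reagent at 57.5 uM final and held 10 min at RT. Next, substrate, coupling system and AmpLite Red are added. After 20 min RT, fluorescence (525/598 nm) is read.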
VDR inhibitor – Inhibitors of the vitamin D receptor (VDR): qHTS. VDR-SRC2-3 peptide fluorescence polarization, 2 h. Potency, µM, without a hit: max response, negative = inhibition, actives largely listed as inhibitors. 400,000 tested, 0.93% active; further: potency means the concentration at half of the fitted maximal effect
Target sequence (P11473 whole entry, looked up): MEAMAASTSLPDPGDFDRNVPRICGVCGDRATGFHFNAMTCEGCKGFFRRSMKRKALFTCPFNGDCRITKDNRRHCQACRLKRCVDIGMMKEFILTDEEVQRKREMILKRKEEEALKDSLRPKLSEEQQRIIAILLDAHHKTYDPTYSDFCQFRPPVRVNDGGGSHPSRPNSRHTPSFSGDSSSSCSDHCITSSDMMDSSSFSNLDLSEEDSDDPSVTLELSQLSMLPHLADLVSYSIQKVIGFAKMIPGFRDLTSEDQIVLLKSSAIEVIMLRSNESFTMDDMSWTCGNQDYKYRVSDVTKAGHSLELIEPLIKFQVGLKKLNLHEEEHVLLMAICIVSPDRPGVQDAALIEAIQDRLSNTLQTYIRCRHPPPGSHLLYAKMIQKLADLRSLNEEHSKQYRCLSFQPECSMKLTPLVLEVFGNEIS
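Reagent solutions, kept cold and dark, are dispensed first; compounds are then pinned in at 23 nl, plates briefly spun, and incubated 2 h at ambient temperature. Inhibition of VDR–SRC2-3 peptide binding is read by fluorescence polarization.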
An asterisk follows results filed as active; ? = inconclusive; . = no result shown; ! = a repeat was not active. Unless noted, the call rests on the fitted dose curve; in most records, active means well fitted curve in the direction sought with a large enough effect; inconclusive means small, poorly fitted or top-dose-only effect, or another doubt; inactive means no such curve, though single readings can be large; an effect the other way counts as inactive or inconclusive. Unless noted, on the % scale 0 is the no-effect control and ±100 the full control effect.

SMILES | GALK inhibitor | USP2a block | USP1 inh | PLK1 PBD block | FBPA coupling cs | VDR inhibitor
O=C1NC(=O)N(c2ccccc2F)C(=O)/C1=C/c1cn(CC(=O)N2CCOCC2)c2ccccc12 | 5% | 0% | -11% | 4.7µM* | 2 | ?
c1ccc2c3c([nH]c2c1)CNCC3 | 5% | 6% | ? | -2% | 2 | -1%
Cc1ccc(N2C(=O)NC(=O)/C(=C/c3cnn(-c4ccc(C)cc4)c3)C2=O)cc1 | -4% | 1% | -12% | 1.2µM* | 1 | ?
O=C1C=C2C(=CCOC2O)O1 (centres undefined) | . | . | . | . | 0 | 13µM*
Cc1nc2ccc(P(=O)(O)O)cc2s1 | 7% | 2% | . | . | 2 | .
Cc1ccc(N2C(=O)NC(=O)/C(=C\c3cn(CC(=O)O)c4ccccc34)C2=O)cc1 | -7% | 2% | -16% | 27µM* | -3 | -19%
CCOC(=O)C1CCN(/C=C2/C(=O)NC(=S)N(c3cccc(OC)c3)C2=O)CC1 | -1% | -1% | -9% | -13% | 2 | -20%
O=C1NC(=S)NC(=O)C1c1ccccc1 | . | . | -1% | 24µM* | . | ?
COc1cc(C(=O)Nc2ccc(Br)cc2C(=O)c2ccccc2)cc(OC)c1OC | 1% | 2% | -12% | -3% | 1 | -3%
CCOP(=O)(OCC)/C(=N/OC(=O)c1ccccc1C)C(N)=O | 0% | 2% | -2% | ? | 4 | 0%
O=C(O)Cn1cc(/C=C2\C(=O)NC(=O)N(c3ccc(Br)cc3)C2=O)c2ccccc21 | -10% | 2% | ? | 3µM* | 4 | ?
COc1ccc(NC(=S)NC(NC(=O)CF)C(Cl)(Cl)Cl)cc1[N+](=O)[O-] (centres undefined) | 9% | 2% | -5% | 30µM* | 0 | -5%
CN1CCc2cc(O)cc3c2[C@H]1Cc1ccc(O)c(O)c1-3 | . | . | -14% | -10% | . | 4.5µM*!
O=C1NC(=S)NC(=O)C1=Cc1ccc(OCc2ccccc2)cc1 | . | . | ? | 2.7µM* | . | 40µM*
C[C@@H]1CN([C@H](C)CO)C(=O)CCCn2nncc2CO[C@H]1CN(C)C(=O)Oc1ccccc1 | . | . | -18% | 2% | . | .
CCC[C@@H]1CC2=CC(=O)CC[C@]2(C)[C@@H]2CC[C@@]3(C)[C@H](CC[C@]3(O)CCC(=O)O)[C@H]12 | . | . | . | . | 8 | -29%
O=C1NC(=O)N(c2ccc(Br)cc2)C(=O)/C1=C/c1ccsc1 | 1% | 1% | -16% | 4.7µM* | 2 | 45µM*
Cc1ccc(S(=O)(=O)Oc2ccccc2C=C2C(=O)NC(=O)NC2=O)cc1 | . | . | -23% | 4.7µM* | . | .
CCC(C)C1NC(=O)C(C(C)=O)=C1O (centres undefined) | 1% | -3% | -15% | 0% | 0 | 2%
Cc1ccccc1O | . | 0% | -7% | -8% | . | 5%
Cc1ccccc1N1C(=O)/C(=C/c2ccco2)C(=O)NC1=S | ? | ? | . | . | -1 | .
CCOc1ccc(C(C)=O)cc1Cc1c(O)[nH]c(=S)[nH]c1=O | 7% | 2% | -22% | 30µM* | -2 | ?
CC12Cc3cnoc3C=C1CCC1C2CCC2(C)C1CCC2(C)O (centres undefined) | . | . | -9% | 0% | . | -8%
CCC(C)N1C(=O)/C(=C/c2ccc3c(c2)CCN3CCCCl)C(=O)NC1=S (centres undefined) | -8% | -6% | -24% | 0.95µM* | 1 | 1%
O=C1C2CCN(CC2)[C@@H]1Cc1ccc2ccccc2c1O | 0% | -1% | -10% | 0% | -43* | -7%
SMILES | GALK inhibitor | USP2a block | USP1 inh | PLK1 PBD block | FBPA coupling cs | VDR inhibitor
CC12CCC(=O)C=C1CCC1C2CCC2(C)C(O)(C(=O)CO)CCC12O (centres undefined) | . | . | -7% | -3% | . | 9%
Cn1cccc1/C=C1\C(=O)NC(=O)N(Cc2ccccc2)C1=O | 4% | -1% | -13% | ? | 6 | ?
CCCCNS(=O)(=O)c1ccc(OCC(=O)N2CCN(Cc3ccc4c(c3)OCO4)CC2)cc1 | -10% | 3% | -11% | 0% | . | 3%
C/C(=C/C=C/[C@@H](C)C(=O)O)[C@H]1CN[C@H](C(=O)O)[C@H]1CC(=O)O | . | 1% | -10% | -8% | 0 | ?
CCCCC/C=C\C/C=C\C/C=C\C/C=C\CCCC(=O)N[C@H](C)CO | . | . | . | . | -2 | 35µM*!
O=C1C(I)=CC(=C(c2cc(I)c(O)c(I)c2)c2ccccc2C(=O)O)C=C1I | . | . | . | . | . | 35µM*
CCOC(=O)c1cccc(NC(=O)c2c(O)[nH]c(=O)[nH]c2=O)c1 | . | . | -28% | -3% | . | -20%
CCC(C)c1ccc(N2C(=O)NC(=O)/C(=C/c3cccn3CCOc3ccc(C)cc3)C2=O)cc1 (centres undefined) | -4% | 4% | 1% | -27% | 1 | 26%
CCCN1CCc2cc(O)cc3c2[C@H]1Cc1ccc(O)c(O)c1-3 | . | . | -8% | -24% | . | 5µM*!
NS(=O)(=O)c1ccc(N2CCNCC2)cc1 | 2% | 11% | -5% | -12% | 3 | 7%
CCCCn1c(O)c(C=NCCCn2ccnc2)c(=O)[nH]c1=O | 5% | 2% | 6% | -7% | 3 | -8%
O=C1NC(=O)C(=CCc2ccccc2)C(=O)N1 | . | . | -7% | 0% | . | ?
O=[N+]([O-])c1cccc(C2N3CCCN23)c1 (centres undefined) | 0% | 0% | -22% | -5% | 1 | 1%
O=C1NC(=O)C(=C/C=C/c2coc3ccc(Br)cc3c2=O)C(=O)N1 | . | 7% | . | . | 6 | .
CCOP(=S)(OCC)O/N=C(\C#N)c1ccccc1Cl | . | . | . | . | 0 | 22µM*
CC12C=CC(=O)C=C1CCC1C2=CCC2(C)C1CC[C@@H]2C(=O)CN1CCN(c2cc(N3CCCC3)nc(N3CCCC3)n2)CC1 (some centres undefined) | . | . | . | . | -38* | 3.2µM*
Cc1ccc(Sc2ccc(C=C3C(=O)N(C)C(=O)N(C)C3=O)o2)cc1 | -1% | 5% | -3% | 0.53µM* | -11 | ?
O=C1C=C(N2CC2)c2ccccc2C1=O | . | . | 7.1µM* | 15µM* | . | .
O=C1NC(=S)NC(=O)C12C(c1ccccc1)NC(=S)NC2c1ccccc1 (centres undefined) | . | 6% | ? | -15% | 5 | ?
CC(=O)O[C@@H]1[C@@H](O)C2OC3C=C(C)C(=O)[C@@H](O)[C@]3(CO)C1(C)C21CO1 (some centres undefined) | . | . | . | . | 0 | -2%
COCCNC(=O)Cn1cc(C(=O)c2ccccc2F)c2ccccc21 | 6% | -1% | -4% | 30µM* | 3 | ?
O=C(O)c1cccc2c1NC(c1cccc([N+](=O)[O-])c1)C1CC(Sc3ccccc3[N+](=O)[O-])C(Cl)C21 (centres undefined) | -13% | -1% | ? | 13µM* | 12 | 59%
